Results taken from PubChem BioAssay (Tox21).
Records with an inconclusive call do not appear. Activity calls are given as the source filed them. The call rests on the fitted dose curve; in most records, active means well fitted curve in the direction sought with a large enough effect in the repeat runs; inconclusive means weak or mixed curves; inactive means no such curve, though single readings can be large; an effect the other way counts as inactive or inconclusive.

Legend:
[1] = qHTS RealTime-Glo MT Cell Viability Assay in HepG2 cells - 40 hour (AID 1224870); further: nearly all actives have a fitted effect of over 50% in size
In short: (§1)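 HepG2 cells mixed with RealTime-Glo MT reagents (NanoLuc plus cell-permeant prosubstrate) were seeded at 600 cells/well, incubated 5 h at 37 C/5% CO2, then pinned with compounds in DMSO; nonlytic luminescence tracked viability during 40 h treatment.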

[2] = A CellTox Green Cytotoxicity Assay to monitor cytotoxicity in HEK293 cells - 40 hour (AID 1224871); further: nearly all actives have a fitted effect of over 45% in size
In short: (§2)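 Fluorescence intensity, read at 0, 8, 16, 24, 32 and 40 h of compound treatment, reflected dye binding to DNA of dead HEK293 cells; compounds (23 nL, DMSO) were added 5 h after plating cells with reagent.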

[3] = qHTS RealTime-Glo MT Cell Viability Assay in HEK293 cells - 16 hour (AID 1224872); further: top concentration of the series differs between compounds; nearly all actives have a fitted effect of over 50% in size
In short: (§3)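 Assay medium contained NanoLuc luciferase plus cell-permeant prosubstrate, added with HEK293 cells at 600 cells/well. After 5 h at 37 C/5% CO2 compounds were added; plates stayed at 37 C for 40 h with serial luminescence reads.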

[4] = qHTS RealTime-Glo MT Cell Viability Assay in HepG2 cells - 8 hour (AID 1224873); further: nearly all actives have a fitted effect of over 55% in size
In short: as §1

[5] = qHTS RealTime-Glo MT Cell Viability Assay in HEK293 cells - 40 hour (AID 1224874); settings: RealTime-Glo luminescence; max response: stronger effect = lower value; further: nearly all actives have a fitted effect of over 50% in size
In short: (§4)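 Viable HEK293 cells reduce a cell-permeant prosubstrate; the product diffuses out and is consumed by NanoLuc in the medium to give light. Compounds went in after a 5 h incubation and plates were read over the treatment course.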

[6] = A CellTox Green Cytotoxicity Assay to monitor cytotoxicity in HEK293 cells - 24 hour (AID 1224875); further: series mostly up to about 77 µM; nearly all actives have a fitted effect of over 45% in size
In short: as §2

[7] = A CellTox Green Cytotoxicity Assay to monitor cytotoxicity in HepG2 cells - 16 hour (AID 1224876); further: nearly all actives have a fitted effect of over 45% in size
In short: (§5)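 Using 1536-well format, dye-containing HepG2 suspension was seeded, allowed 5 h at 37 C/5% CO2, dosed by pintool with compounds, positive and negative controls, and imaged for fluorescence across 40 h.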

[8] = qHTS RealTime-Glo MT Cell Viability Assay in HepG2 cells - 32 hour (AID 1224877); further: nearly all actives have a fitted effect of over 55% in size
In short: (§6)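 qHTS, HepG2, 600 cells/well, RealTime-Glo (NanoLuc + prosubstrate) added with cells; 5 h preincubation; DMSO compound addition; 37 C; luminescence at 0/8/16/24/32/40 h.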

[9] = A CellTox Green Cytotoxicity Assay to monitor cytotoxicity in HepG2 cells - 24 hour (AID 1224878); further: nearly all actives have a fitted effect of over 45% in size
In short: as §5

[10] = A CellTox Green Cytotoxicity Assay to monitor cytotoxicity in HepG2 cells - 40 hour (AID 1224879); further: nearly all actives have a fitted effect of over 40% in size
In short: as §5

[11] = qHTS RealTime-Glo MT Cell Viability Assay in HEK293 cells - 0 hour (AID 1224880)
In short: as §4

[12] = A CellTox Green Cytotoxicity Assay to monitor cytotoxicity in HEK293 cells - 32 hour (AID 1224881); further: nearly all actives have a fitted effect of over 40% in size
In short: as §2

[13] = A CellTox Green Cytotoxicity Assay to monitor cytotoxicity in HepG2 cells - 0 hour (AID 1224882); further: nearly all actives have a fitted effect of over 35% in size
In short: as §5

[14] = A CellTox Green Cytotoxicity Assay to monitor cytotoxicity in HepG2 cells - 32 hour (AID 1224883); further: nearly all actives have a fitted effect of over 50% in size
In short: as §5

[15] = A CellTox Green Cytotoxicity Assay to monitor cytotoxicity in HEK293 cells - 8 hour (AID 1224884); further: nearly all actives have a fitted effect of over 35% in size
In short: as §2

[16] = qHTS RealTime-Glo MT Cell Viability Assay in HepG2 cells - 16 hour (AID 1224885); further: nearly all actives have a fitted effect of over 50% in size
In short: as §6

[17] = qHTS RealTime-Glo MT Cell Viability Assay in HEK293 cells - 24 hour (AID 1224886)
In short: as §3

[18] = qHTS RealTime-Glo MT Cell Viability Assay in HEK293 cells - 8 hour (AID 1224887)
In short: as §4

[19] = A CellTox Green Cytotoxicity Assay to monitor cytotoxicity in HEK293 cells - 16 hour (AID 1224888); further: nearly all actives have a fitted effect of over 35% in size
In short: as §2

[20] = qHTS RealTime-Glo MT Cell Viability Assay in HepG2 cells - 0 hour (AID 1224889); further: nearly all actives have a fitted effect of over 50% in size
In short: as §6
On the % scale 0 is the no-effect control and ±100 the full control effect.

Cc1cccc(N(C)C(=S)Oc2ccc3c(c2)CCC3)c1
inactive: Potency [1] | Potency [2] | Potency [3] | Potency [4] | max response [5] -16.2% | Potency [6] | Potency [7] | Potency [8] | Potency [9] | Potency [10] | Potency [11] | Potency [12] | Potency [13] | Potency [14] | Potency [15] | Potency [16] | Potency [17] | Potency [18] | Potency [19]

CCC1NC(=O)c2cc(S(N)(=O)=O)c(Cl)cc2N1 (stereo not drawn)
inactive: Potency [1] | Potency [2] | Potency [3] | Potency [4] | max response [5] 6.45% | Potency [6] | Potency [7] | Potency [8] | Potency [9] | Potency [10] | Potency [11] | Potency [12] | Potency [13] | Potency [14] | Potency [15] | Potency [16] | Potency [17] | Potency [18] | Potency [19] | Potency [20]

C=C1c2cccc(O)c2C(O)=C2C(=O)[C@]3(O)C(O)=C(C(N)=O)C(=O)[C@@H](N(C)C)[C@@H]3[C@@H](O)[C@H]12
inactive: Potency [1] | Potency [2] | Potency [3] | Potency [4] | max response [5] 3.62% | Potency [6] | Potency [7] | Potency [8] | Potency [9] | Potency [10] | Potency [11] | Potency [12] | Potency [13] | Potency [14] | Potency [15] | Potency [16] | Potency [17] | Potency [18] | Potency [19] | Potency [20]

Nc1ncnc2c1ncn2[C@H]1CC[C@@H](CO)O1
inactive: Potency [1] | Potency [2] | Potency [3] | Potency [4] | max response [5] 18.9% | Potency [6] | Potency [7] | Potency [8] | Potency [9] | Potency [10] | Potency [11] | Potency [12] | Potency [13] | Potency [14] | Potency [15] | Potency [16] | Potency [17] | Potency [18] | Potency [19] | Potency [20]

CCOC(=O)OC(C)OC(=O)[C@@H]1N2C(=O)[C@@H](NC(=O)[C@H](N)c3ccccc3)[C@H]2SC1(C)C (stereo partly drawn)
inactive: Potency [1] | Potency [2] | Potency [3] | Potency [4] | max response [5] -0.757% | Potency [6] | Potency [7] | Potency [9] | Potency [10] | Potency [11] | Potency [12] | Potency [13] | Potency [14] | Potency [15] | Potency [16] | Potency [17] | Potency [18] | Potency [19]

c1ccc(C[n+]2cccc3ccccc32)cc1
inactive: Potency [1] | Potency [2] | Potency [3] | Potency [4] | max response [5] -28.8% | Potency [6] | Potency [7] | Potency [8] | Potency [9] | Potency [11] | Potency [12] | Potency [13] | Potency [14] | Potency [16] | Potency [17] | Potency [18] | Potency [19] | Potency [20]

CC/C=C1/OC(=O)c2ccccc21
inactive: Potency [1] | Potency [2] | Potency [3] | Potency [4] | max response [5] -7.38% | Potency [6] | Potency [7] | Potency [8] | Potency [10] | Potency [11] | Potency [12] | Potency [13] | Potency [14] | Potency [16] | Potency [17] | Potency [18] | Potency [19] | Potency [20]
